Assay outcomes: PubChem BioAssay, The Scripps Research Institute Molecular Screening Center
PAFAH1B2 FP inh – PAFAH1B2 enzyme inhibitors, primary screen, biochemical, fluorescence polarization, human. recombinant PAFAH1B2, FP-rhodamine activity probe. inhibition, % at 3.39 µM. 340,000 tested, 1.2% active. AID 492953, 2010. Platelet-activating factor acetylhydrolase IB subunit alpha2 (Homo sapiens), P68402;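 active = inhibition above the mean of all tested compounds plus 3 SD, cut at about 24% in these data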
pPAFAH inh – pPAFAH enzyme inhibitors, primary screen, biochemical, fluorescence polarization, human. AID 463082, 2010. recombinant pPAFAH, FP-rhodamine probe fluorescence polarization. 330,000 tested, 1.5% active. inhibition, % at 3.39 µM. Platelet-activating factor acetylhydrolase (Homo sapiens), Q13093;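 active = inhibition above the mean inhibition across the screen plus 3 SD, cut at about 25% in these data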;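 also: inhibitors block binding of the rhodamine activity-based probe so polarization drops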
Target sequence (Q13093 whole entry, looked up): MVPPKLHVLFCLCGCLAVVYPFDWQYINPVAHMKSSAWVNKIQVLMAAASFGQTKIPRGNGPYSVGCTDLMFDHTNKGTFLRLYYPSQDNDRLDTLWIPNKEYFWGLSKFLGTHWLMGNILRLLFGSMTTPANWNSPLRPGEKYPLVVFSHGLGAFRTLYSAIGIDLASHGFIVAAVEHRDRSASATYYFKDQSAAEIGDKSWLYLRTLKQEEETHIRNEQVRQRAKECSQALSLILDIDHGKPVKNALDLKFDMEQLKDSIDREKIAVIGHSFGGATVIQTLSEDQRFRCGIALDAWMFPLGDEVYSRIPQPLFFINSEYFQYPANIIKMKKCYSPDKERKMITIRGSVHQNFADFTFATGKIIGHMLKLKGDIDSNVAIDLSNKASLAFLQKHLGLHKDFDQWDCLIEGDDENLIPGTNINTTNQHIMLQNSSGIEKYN
PAFAH2 inh – PAFAH2 enzyme inhibitors, primary screen, biochemical, fluorescence polarization, human. Platelet-activating factor acetylhydrolase 2, cytoplasmic (Homo sapiens), Q99487. recombinant PAFAH2, FP-rhodamine activity probe. inhibition, % at 3.39 µM. 340,000 tested, 0.99% active;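 active = inhibition above the mean over all tested compounds plus 3 SD, cut at about 30% in these data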;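 also: inhibitors block probe labeling of enzyme so polarization drops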
TCR CD3 inh – inhibitors of human TCR-CD3 interaction, primary screen, biochemical, fluorescence, TAMRA-labeled TCR probe; T-cell receptor (TCR); inhibition, % at 9.4 µM; 360,000 tested, 0.37% active; AID 651800, 2012; in the data active = inhibition above about 19%;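 also: recombinant mutant TCR 2C K166C tagged with TAMRA read by polarization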
PAFAH1B3 FP inh – PAFAH1B3 enzyme inhibitors, primary screen, biochemical, fluorescence polarization, human; inhibition, % at 3.39 µM; 340,000 tested, 0.28% active; recombinant PAFAH1B3, FP-rhodamine probe; Platelet-activating factor acetylhydrolase IB subunit alpha1 (Homo sapiens), Q15102;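 active = inhibition above the screen-wide average of all tested compounds plus 3 SD, cut at about 25% in these data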
Target sequence (Q15102 whole entry, looked up): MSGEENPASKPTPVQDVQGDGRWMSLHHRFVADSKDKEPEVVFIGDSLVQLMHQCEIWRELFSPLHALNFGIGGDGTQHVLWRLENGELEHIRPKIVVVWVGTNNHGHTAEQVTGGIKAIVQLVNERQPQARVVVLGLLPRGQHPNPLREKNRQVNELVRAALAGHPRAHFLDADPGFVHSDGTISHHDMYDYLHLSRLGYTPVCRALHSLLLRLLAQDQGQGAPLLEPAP
PAFAH2 confirm – PAFAH2 enzyme inhibitors, confirmation, biochemical, fluorescence polarization, human. 2,300 tested, 65% active. inhibition, % at 3.39 µM. recombinant PAFAH2, FP-rhodamine activity probe. shares compounds with PAFAH2 inh;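 active = mean inhibition over three repeats above a set limit taken from the earlier primary screen, cut at about 30% in these data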;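 also: inhibitor blocks binding of rhodamine activity probe so polarization falls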
Each line names hits and unclear results; the compound was inactive in the other large screens (follow-up assays come after a bar, where shown). Rows were chosen to be rich in hits. Some 2.7% of all compounds tested hit in one or more screens of this group.

CC(=O)c1cccc(Nc2nc(-c3ccccc3)nc3ccccc23)c1	none
O=C(COC(=O)c1ccccc1C(=O)c1ccc(Cl)cc1)NCc1ccccc1	PAFAH2 inh 33.6 | PAFAH2 confirm inactive
COc1ccc(C(=O)OCC(=O)c2ccc[nH]2)cc1	PAFAH2 inh 40 | PAFAH2 confirm 31
Cc1ccc(C(NC(=O)C2CCN(Cc3ccc(Cl)c(Cl)c3)CC2)c2ccccn2)cc1 (stereo unspecified)	none (no result: PAFAH1B2 FP inh, pPAFAH inh, PAFAH2 inh, PAFAH1B3 FP inh)
COc1cccc(NC(=O)COC(=O)C2C3CC4OC(=O)C2C4C3)c1 (stereo unspecified)	PAFAH2 inh 79 | PAFAH2 confirm 68
CCOc1ccccc1CNc1nc2ccccc2n1C	none
COc1cc(NC(=O)COC(=O)c2ccccc2SCC(=O)N2CCCC2)cc(OC)c1	PAFAH2 inh 42 | PAFAH2 confirm inactive
CCOc1ccc2oc(C(=O)OCC(=O)NC3CCCC3)c(C)c2c1	PAFAH2 inh 55 | PAFAH2 confirm 32
O=C(c1cccs1)N1C[C@@H](n2cc(-c3ccc(F)cc3)nn2)[C@H](O)C[C@@H]1c1ccccc1	none (no result: PAFAH1B2 FP inh, pPAFAH inh, PAFAH2 inh, PAFAH1B3 FP inh)
Cc1ccc(NS(=O)(=O)c2ccc3c(c2)NC(=O)CO3)c(C)c1	none
CCOc1ccc(C(=O)CSc2nnc3ccccn23)cc1	none
COc1ccc(NC(=O)COC(=O)/C=C/c2ccc(OC)c(S(=O)(=O)N3CCOCC3)c2)cc1	PAFAH2 inh 62 | PAFAH2 confirm 58
CC(C)(C)OC(=O)n1cc(C(=O)c2ccccc2O)cn1	PAFAH2 inh 84 | PAFAH2 confirm 69
O=S1(=O)N=C(N(CCO)/N=C/c2ccc(Br)cc2)c2ccccc21	none
NC(=O)c1ccc(NC(=O)COC(=O)CCCN2C(=O)c3cccc4cccc(c34)C2=O)cc1	none
COc1ccc(/C=C/C(=O)OCC(=O)Nc2ncc(Cl)cc2Cl)cc1	PAFAH2 inh 37 | PAFAH2 confirm 43
CC(=O)C1=C(C)N(CC(C)C)C(=S)NC1c1ccc(Br)cc1 (stereo unspecified)	none (no result: PAFAH1B2 FP inh, pPAFAH inh, PAFAH2 inh, PAFAH1B3 FP inh)
Cc1ccc(NC(=O)C2CCCN(S(=O)(=O)c3cccc4nonc34)C2)cc1 (stereo unspecified)	none
CCCCCN(C(=O)CCC(=O)OCC(=O)N1C(C)CCCC1C)c1c(N)n(CCCC)c(=O)[nH]c1=O (stereo unspecified)	none
O=C(CNC(=O)c1cc2c(n(-c3ccccc3)c1=O)CCCC2=O)c1ccccc1	none
O=C(Cc1cn(Cc2ccccc2)c2ccccc12)Nc1ccc(Nc2cccnc2)cc1	none (no result: PAFAH1B2 FP inh, pPAFAH inh, PAFAH2 inh, PAFAH1B3 FP inh)
CC(C)(C)NCC(=Cc1ccccc1)C(=O)c1ccccc1	none (no result: pPAFAH inh)
CCCC(=O)Nc1ccc(C(=O)n2ccc(C)n2)cc1	PAFAH2 inh 48.9 | PAFAH2 confirm 40.7
COc1ccc(C2CC(=O)C(c3ccc(C(F)(F)F)cc3)=CN2Cc2ccccc2)cc1 (stereo unspecified)	none (no result: PAFAH1B2 FP inh, pPAFAH inh, PAFAH2 inh, PAFAH1B3 FP inh)
COc1ccc(-c2c(-c3ccccc3OC)sc3ccccc23)cc1C=O	none
C[C@@H]1CN([C@@H](C)CO)C(=O)CCCn2nncc2CO[C@@H]1CN(C)C(=O)Cc1ccccc1	none (no result: PAFAH1B2 FP inh, pPAFAH inh, PAFAH2 inh, PAFAH1B3 FP inh)
Nc1ccccc1SC/C=C/CSc1ccccc1N	none
Cc1cc(NC(=O)COC(=O)c2cc3c(s2)CCC(C)C3)no1 (stereo unspecified)	PAFAH2 inh 30 | PAFAH2 confirm inactive
Cc1ccc(C(=O)OCC(=O)NCCc2ccc(F)cc2)cc1S(=O)(=O)N1CCOCC1	PAFAH2 inh 47 | PAFAH2 confirm 37
O=C(COC(=O)c1cc[n+]([O-])cc1)Nc1cccc(Br)c1	none (no result: pPAFAH inh)
O=C(COC(=O)/C=C/c1ccc(S(=O)(=O)N2CCOCC2)cc1)Nc1ccc(F)c(F)c1F	PAFAH2 inh 33 | PAFAH2 confirm 34
COc1ccc(CNC(=O)C[C@H]2C(=O)N(C3CCCCC3)C[C@@H]2Cc2ccccc2)cc1	none
COc1ccc(/C=C/C(=O)OCC(=O)NC2CCCC2)cc1OC	PAFAH2 inh 82.9 | PAFAH2 confirm 78.4
COc1cc(NC(=O)COC(=O)C=C(C)C)c(C)cc1[N+](=O)[O-]	PAFAH2 inh 61 | PAFAH2 confirm inactive
COc1ccc(-n2ccn(CC(=O)Nc3ccc(OC)cc3OC)c(=O)c2=O)cc1	none
CCCNC(=O)COC(=O)/C=C/c1cccc(F)c1	PAFAH2 inh 33.0 | PAFAH2 confirm inactive
CCOC(=O)c1sc(=S)n(-c2ccccc2)c1N(C(C)=O)C(C)=O	PAFAH2 inh 35 | PAFAH2 confirm inactive
CCCCNC(=O)COC(=O)c1ccc(C)c(NC(=O)c2ccco2)c1	PAFAH2 inh 50 | PAFAH2 confirm 45
Cc1ccc(C(=O)COC(=O)CCNS(=O)(=O)c2ccccc2F)cc1	none
Cc1ccc(C(=O)NCCSc2c(C)[nH]c3ccccc23)cc1[N+](=O)[O-]	PAFAH2 inh 30 | PAFAH2 confirm inactive
COc1ccc(OC)c(/C=C/C(=O)OCC(=O)NC2CCCCCCC2)c1	PAFAH2 inh 89.6 | PAFAH2 confirm 85.5
O=C(COC(=O)/C=C/c1ccc(C(F)(F)F)cc1)NCC1CCCCC1	PAFAH2 inh 30.3 | PAFAH2 confirm inactive
COc1cc(C)c2c(c1C=O)Oc1c(c(C)c(O)c3c1C(O)OC3=O)OC2=O (stereo unspecified)	PAFAH2 inh 49 | PAFAH2 confirm inactive
CC(OC(=O)c1ccc(NC(=O)CC#N)cc1)C(=O)NCCC1=CCCCC1 (stereo unspecified)	none
Cc1cc(C)c(S(=O)(=O)/N=C2\C=C(NS(=O)(=O)c3ccccc3)C(=O)c3ccccc32)c(C)c1	none
COc1ccc2oc(C(=O)OCC(=O)NC3CCCCC3)c(C)c2c1	PAFAH2 inh 64 | PAFAH2 confirm 57
C=CCn1c(C)cc(C(=O)COC(=O)/C=C/c2cccc(OC)c2)c1C	PAFAH2 inh 55 | PAFAH2 confirm 46
Cc1ccc(NC2=C(Cl)C(=O)c3ccccc3C2=O)cc1	none
Cc1noc(NC(=O)c2ccccc2C(F)(F)F)c1C#N	PAFAH2 inh 37.5 | PAFAH2 confirm inactive
Cc1ccc(S(=O)(=O)N2CC(C)N(C(=O)N3CCOCC3)C2)cc1 (stereo unspecified)	none
COc1ccc(OC)c(/C=C/C(=O)OCC(=O)N2CCCCC2)c1	none
O=C(Nc1ccc2c(c1)OCCO2)Nc1ccc2c(c1)OCO2	none
COCCNC(=O)c1ccc2ccccc2n1	none
Cc1nn(-c2ccccc2)c(C)c1C(=O)OCC(=O)Nc1ccc(C(N)=O)cc1	none (no result: PAFAH1B2 FP inh, pPAFAH inh, PAFAH2 inh, PAFAH1B3 FP inh)
O=C(COC(=O)C12CC3CC(CC(O)(C3)C1)C2)Nc1cccc(Br)c1	PAFAH2 inh 74 (no result: pPAFAH inh) | PAFAH2 confirm 69
